# Only some compounds are listed: those with a hit (about 3.3% of all), similar ones and a draw of the others.
# AmpC inh detg: AmpC beta-lactamase inhibition with detergent present. Potency, µM (titrated, usually from 114 µM), for inactives: at the top dose activity change, negative = inhibition, hits mostly inhibitors. AID 485294. AmpC hydrolysis of nitrocefin, absorbance 480 nm, 0.01% Triton. 370,000 tested, 0.041% active;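 note: 0% = no-compound wells and -100% = no-enzyme wells; nearly all actives have a fitted effect of over 25% in size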
# Target sequence (P00811 whole entry, looked up): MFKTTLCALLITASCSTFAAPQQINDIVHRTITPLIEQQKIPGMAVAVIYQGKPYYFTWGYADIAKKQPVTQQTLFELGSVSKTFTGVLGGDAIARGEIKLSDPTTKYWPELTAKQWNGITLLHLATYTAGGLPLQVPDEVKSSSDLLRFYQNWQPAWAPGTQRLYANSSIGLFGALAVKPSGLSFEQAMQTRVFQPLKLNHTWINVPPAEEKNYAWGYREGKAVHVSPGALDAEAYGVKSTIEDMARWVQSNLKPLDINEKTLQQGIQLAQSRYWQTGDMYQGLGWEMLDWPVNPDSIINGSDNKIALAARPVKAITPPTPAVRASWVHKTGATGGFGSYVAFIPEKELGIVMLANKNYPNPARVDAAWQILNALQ
#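 AmpC (5.3 nM in the dispensed reagent) in 20 mM phosphate pH 7.0 with 0.01% (detergent screen) or 0.0001% Triton X-100 was preincubated with compounds for 15 min at room temperature. Nitrocefin was then added from an 800 uM solution, and hydrolysis was followed at 480 nm.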
# Sm TGR inh: blocks Schistosoma mansoni thioredoxin glutathione reductase; Q962Y6; Potency, µM (doses to about 114 µM), for inactives: at the highest dose activity change, negative = inhibition, actives largely listed as inhibitors; 360,000 tested, 3% active; purified TGR, DTNB reduction, TNB absorbance 405 nm; AID 485364; note: nearly all actives have a fitted effect of over 60% in size
#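 TGR 20 nM + NADPH 100 uM (dispensed conc.), cpd preinc 15 min RT; start with NADPH (500 uM addition) then DTNB (15 mM addition). Kinetic TNB absorbance, 405 nm filter. Four-parameter Hill fit across titration.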
# AmpC no deterg: blocks E. coli AmpC beta-lactamase in detergent-free assay. AID 485341. Potency, µM (top dose mostly 57.1 µM), for inactives: at the top dose activity change, negative = inhibition, usual class: inhibitors. AmpC nitrocefin hydrolysis, absorbance 480 nm, 0.0001% Triton. P00811. 330,000 tested, 0.52% active;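 note: plate controls were no compound for no effect and no enzyme for full effect; nearly all actives have a fitted effect of over 20% in size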
#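 20 mM phosphate pH 7.0 + 0.01% (detergent screen) or 0.0001% Triton X-100; 5.3 nM AmpC reagent; cpd preinc 15 min RT; nitrocefin (800 uM stock) to start; A480 q20 s × 4 min; Activity was normalised to no-enzyme and no-compound control wells.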
# Active calls of the source: *; u = inconclusive; x = not tested or not shown; [ ] = another dose, or the depositor's remark. Calls come from the whole dose curve; as a rule, active = well fitted curve in the direction sought with a large enough effect; inconclusive = small, poorly fitted or top-dose-only effect, or another doubt; inactive = no such curve, though single readings can be large; an effect the other way counts as inactive or inconclusive. Unless noted, % is set by controls: 0 for no effect and ±100 for the full control effect; potency is the fitted concentration of half-maximal effect.
SMILES,AmpC inh detg,Sm TGR inh,AmpC no deterg
CCC(C)/C=C(C)/C=C/C1=CC2=C(Cl)C(=O)C(C)(OC(C)=O)C(=O)C2=CO1 (stereo not drawn),5%,-21%,72%
N#Cc1ccc(/C=N/NC(=S)Nc2ccc(S(=O)(=O)N3CCOCC3)cc2)cc1,-11%,-4%,-27%
Cc1ccc(S(=O)(=O)N(C)C)cc1NC(=O)Nc1ccccc1,1%,4%,-55%
CCCc1cc(=O)[nH]c(SCc2cc(=O)oc3cc(C)c(C(C)C)cc23)n1,-14%,-9%,-22%
Cc1ccc2c(c1)C(=O)OC(C(=O)Nc1ccc(C(=O)O)cc1)C2 (stereo not drawn),4%,1%,x
COCCNC(=O)c1cc(Sc2ccc(F)cc2F)nc2ccccc12,-3%,-4%,x
Cc1cc(=O)[nH]c(SCC(=O)Nc2ccc(C(=O)O)cc2)n1,-2%,-3%,-3%
CCc1c(C)sc2c1CCN(Cc1cccc(OC)c1)C2c1ccccc1 (stereo not drawn),9%,31%,x
Cc1ccc(C(=O)OCn2ncc(Cl)c(Cl)c2=O)cc1,-1%,4µM*,-11%
COc1ccc(OCCNc2c([N+](=O)[O-])c(=O)oc3ccccc23)cc1,u,-9%,28µM*
COc1ccc(C2CC(=O)N(Cc3ccccc3)c3c2c(C)nn3-c2nc(C)cc(C)n2)c(OC)c1 (stereo not drawn),16%,8%,x
Cc1ccc(C(C[N+](=O)[O-])c2c(C)[nH]n(-c3ccccc3)c2=O)cc1 (stereo not drawn),-6%,-33%,-50%
Cc1ccc2c(C(=O)CN3CCSCC3)c(C)[nH]c2c1,-7%,u,-11%
CCOc1ccccc1-n1nnnc1SCC(=O)NC(=O)Cc1ccccc1,0%,20µM*,-52%
COc1ccc(C2=NN(C(=O)CSc3nnc(-c4ccccc4F)o3)C(c3ccco3)C2)cc1 (stereo not drawn),-1%,-7%,-24%
Cc1ccc2c(C(=O)CCl)c(C)[nH]c2c1,-9%,1.4µM*,-18%
CCCc1cc(=O)[nH]c(Nc2cc(Cl)cc(Cl)c2)n1,10%,11%,x
Cc1ncc(N=Nc2ccc(F)cc2)c(-c2ccc(Cl)cc2)n1,1%,-5%,0.4µM*
Cc1ccc(OCc2cc(=O)n3c4c(sc3n2)CCCC4)cc1C,1%,3%,x
CC(=O)Nc1ccc(S(=O)(=O)Nc2ccc(=O)n(Cc3ccc(Cl)c(Cl)c3)c2)cc1,u,8%,-23%
CCN(CC)c1ccc(C2Nc3cccc4cccc(c34)N2)c(O)c1,-3%,22µM*,-18%
CN(C)C(=Nc1ccccc1)P(=S)(N(C)C)N(C)C,3%,-1%,16%
Cc1ccc(-n2ncc(C(=O)Nc3ccc4c(c3)OCCO4)c2C2CCN(C(=O)OC(C)(C)C)CC2)cc1C,22%,-1%,x
COc1ccc(-c2ccc(CCC(=O)O)n2C(C)C)cc1,u,u,-34%
CN(C)c1ccc(CN(C(=O)C2COc3ccccc3O2)C2CCS(=O)(=O)C2)cc1 (stereo not drawn),7%,20µM*,64%
SMILES,AmpC inh detg,Sm TGR inh,AmpC no deterg
Cc1ccc(NC(=O)Cn2c(=O)n(-c3ccc(Cl)c(Cl)c3)c(=O)c3c(C)c(C)sc32)c(C)c1,27%,5%,x
CCC(=O)NC(c1ccc(OC)c(OC)c1)c1cc(Cl)c2cccnc2c1O (stereo not drawn),u,-3%,13%
CC(C)COc1ccc(C(=O)N2CCC(c3nc4ccccc4s3)CC2)cc1,8%,0%,x
CC(=O)N1c2ccc(S(=O)(=O)N3CCCCCC3)cc2CC1C(=O)NCc1ccccc1 (stereo not drawn),0%,-6%,x
CC(C)Cc1nn2c(=O)cc(COC(=O)c3ccc(NC(=O)C4CCCCC4)cc3)nc2s1,-4%,-2%,x
Cc1cc(C)n(CCNC(=O)CC2C(=O)NCCN2Cc2ccccc2C(F)(F)F)n1 (stereo not drawn),4%,35µM*,96%
Cc1ccc(CNc2ccc([N+](=O)[O-])cc2C(N)=O)cc1,-7%,-11%,-8%
CCOC(=O)Cn1c(=O)oc2cc(S(=O)(=O)N3CCC(C(=O)OCC)CC3)ccc21,0%,-1%,x
COC(=O)CN1C(=O)c2cccc3cccc1c23,-7%,-7%,-9%
c1cncc(-c2nc(-c3ccco3)cs2)c1,u,7.9µM*,-28%
Clc1ccc(CSc2ccc(-c3ccco3)nn2)cc1,-1%,28µM*,-31%
O=C(NCC1CCCO1)c1nn2c(C(F)(F)F)cc(-c3cccs3)nc2c1Br (stereo not drawn),-11%,-5%,-3%
O=C(CCC(=O)c1cccs1)NNC(=O)c1ccc(Cl)cc1,7%,-34%,-9%
Cc1c(N=Nc2c(O)n(-c3ccc(Br)cc3)c(=O)[nH]c2=O)c(=O)n(-c2ccccc2)n1C,0%,10µM*,-21%
CC(=O)N1CCc2cc(Br)cc(S(=O)(=O)CCC(=O)N3CCN(c4ccccc4Cl)CC3)c21,-6%,-14%,x
Cc1ccccc1-n1nc(CO)c(C(=O)NCc2cccs2)n1,-9%,0%,x
Cc1ccc(N(C)C(=O)Cn2cc(S(=O)(=O)N3CCCC3)c(S(=O)(=O)N3CCCC3)c2)cc1,-4%,-5%,x
COc1ccc(S(=O)(=O)Cc2ccc(C(=O)NCC(OC)OC)o2)cc1,3%,-17%,-8%
Cc1ccc(S(=O)(=O)c2nc(-c3ccccc3F)oc2N2CCCCC2)cc1,9%,45µM*,x
COCCn1c(C)cc(/C=C(\C#N)C(=O)OCC(=O)Nc2ccc(S(N)(=O)=O)cc2)c1C,-17%,40µM*,-27%
COCCn1cnc2c(c1=O)c1nc3ccccc3nc1n2/N=C/c1ccco1,3%,45µM*,-6%
O=C(CSc1nc2c(c(=O)[nH]1)CCC2)Nc1cccc(O)c1,9%,-14%,x
O=C(CCc1ccccc1)c1c(O)cc(O)cc1O,4%,6%,18µM*
Cc1ccc(C)c(C(=O)CN2C(=O)c3ccccc3C2=O)c1,-7%,5%,-2%
Cc1ccc2nc(-c3ccc(Br)o3)oc(=O)c2c1,0%,0%,-21%
SMILES,AmpC inh detg,Sm TGR inh,AmpC no deterg
COc1cccc(NC(=S)Nc2ccc(Br)cc2Cl)c1,7%,22µM*,-36%
CCOC(=O)c1ccccc1NC(=O)NCc1c(-n2cccc2)sc2c1CCCC2,-3%,-10%,x
Cc1ccc(C(=O)c2oc3ccccc3c2NC(=O)Cc2coc3cc(C)ccc23)cc1,-5%,-2%,x
Cc1ccc([C@H]2Nc3ccc(S(=O)(=O)Nc4cccc(Cl)c4C)cc3[C@H]3C=CC[C@H]32)cc1,-10%,-2%,x
O=C(NCc1ccco1)/C(=C\c1cccs1)NC(=O)c1cccs1,-4%,4%,-16%
COc1ccccc1NC(=O)CSc1cn(CC(=O)N2CCCC2)c2ccccc12,-2%,-6%,x
Cc1cccc(S(=O)Cc2ccc(C(=O)N3CCOCC3)o2)c1 (stereo not drawn),2%,45µM*,-2%
CC(C)(C)c1ccc(-c2nc(C=O)c3ccccn23)cc1,u,-19%,-3%
COC(=O)c1[nH]c(C)c(/C(O)=C2\C(=O)C(=O)N(CCN(C)C)C2c2ccc(C)o2)c1C (stereo not drawn),u,32µM*,1%
COc1ccc(CCNC(=O)c2ccc(Cn3c(SCc4ccccc4)nc4cccnc43)cc2)cc1,1%,0%,x
CCN(CC)c1ccc(C=C2C(=O)NC(=S)NC2=O)cc1,7%,16µM*,-21%
Cc1cccc(C)c1NC(=O)c1oc2c(c1C)-c1nn(Cc3ccccc3)cc1CC2,-5%,6%,x
